# Among all 5,500 compounds or so, about 2,000 (36%) were called active. About 18% were inconclusive and are not listed. This is one part of the list. A number with no mark means an inactive call. Rule as the data show it: active = normalized growth mostly below about 0.91 (no sharp cut-off); inconclusive = no clear call, values can overlap the other calls; inactive = mostly above about 0.92.
# Assay: chemical genetic growth profiling, strain panel (AID 1159580);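 also: tested at 20 µM; growth read once vehicle control cultures reached saturation at 30 °C; 1 = growth at the plate median or of vehicle wells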
# Details: S. cerevisiae deletion strains, growth OD
structure (smiles),measurement,setting,value
O=c1c(-c2ccccc2)coc2cc(O)cc(O)c12,normalized growth,"locus YAL013W, strain DEP1, stronger effect = lower value",0.837 (active)
same,normalized growth,"locus YAL021C, strain ccr4, stronger effect = lower value",0.977
same,normalized growth,"locus YAL026C, strain drs2, stronger effect = lower value",0.927
same,normalized growth,"locus YAL030W, strain snc1, stronger effect = lower value",0.99
same,normalized growth,"locus YBL061C, strain skt5, stronger effect = lower value",0.978
same,normalized growth,"locus YBR009C, strain hhf1, stronger effect = lower value",0.946
same,normalized growth,"locus YBR021W, strain FUR4, stronger effect = lower value",0.859
same,normalized growth,"locus YBR023C, strain chs3, stronger effect = lower value",0.967
same,normalized growth,"locus YBR171W, strain sec66, stronger effect = lower value",1.01
same,normalized growth,"locus YBR229C, strain ROT2, stronger effect = lower value",0.853 (active)
same,normalized growth,"locus YBR231C, strain swc5, stronger effect = lower value",0.965
same,normalized growth,"locus YBR279W, strain paf1, stronger effect = lower value",1
same,normalized growth,"locus YCL011C, strain gbp2, stronger effect = lower value",0.969
same,normalized growth,"locus YCL016C, strain dcc1, stronger effect = lower value",0.983
same,normalized growth,"locus YCL029C, strain bik1, stronger effect = lower value",0.636 (active)
same,normalized growth,"locus YCL061C, strain MRC1, stronger effect = lower value",0.961
same,normalized growth,"locus YCL069W, strain vba3, stronger effect = lower value",1
same,normalized growth,"locus YCR088W, strain abp1, stronger effect = lower value",1.01
same,normalized growth,"locus YDL005C, strain med2, stronger effect = lower value",1.04
same,normalized growth,"locus YDL035C, strain GPR1, stronger effect = lower value",0.825 (active)
same,normalized growth,"locus YDL040C, strain nat1, stronger effect = lower value",1.01
same,normalized growth,"locus YDL074C, strain BRE1, stronger effect = lower value",0.564 (active)
same,normalized growth,"locus YDL101C, strain DUN1, stronger effect = lower value",0.494 (active)
same,normalized growth,"locus YDL185W, strain tfp1, stronger effect = lower value",0.332 (active)
same,normalized growth,"locus YDL192W, strain arf1, stronger effect = lower value",0.781 (active)
same,normalized growth,"locus YDR001C, strain nth1, stronger effect = lower value",1.01
same,normalized growth,"locus YDR069C, strain doa4, stronger effect = lower value",0.903
same,normalized growth,"locus YDR101C, strain arx1, stronger effect = lower value",0.758 (active)
same,normalized growth,"locus YDR137W, strain rgp1, stronger effect = lower value",0.821 (active)
same,normalized growth,"locus YDR159W, strain sac3, stronger effect = lower value",1.08
same,normalized growth,"locus YDR162C, strain NBP2, stronger effect = lower value",0.826 (active)
same,normalized growth,"locus YDR195W, strain ref2",1.03
same,normalized growth,"locus YDR297W, strain sur2, stronger effect = lower value",0.977
same,normalized growth,"locus YDR318W, strain mcm21, stronger effect = lower value",0.819 (active)
same,normalized growth,"locus YDR334W, strain swr1, stronger effect = lower value",0.995
same,normalized growth,"locus YDR335W, strain msn5, stronger effect = lower value",0.993
same,normalized growth,"locus YDR388W, stronger effect = lower value",0.879 (active)
same,normalized growth,"locus YDR392W, strain spt3, stronger effect = lower value",0.913
same,normalized growth,"locus YDR502C, strain sam2, stronger effect = lower value",0.793 (active)
same,normalized growth,"locus YEL003W, strain gim4, stronger effect = lower value",0.971
same,normalized growth,"locus YEL037C, strain rad23, stronger effect = lower value",0.981
same,normalized growth,"locus YEL061C, strain CIN8 (second series), stronger effect = lower value",1.02
same,normalized growth,"locus YER015W, strain faa2, stronger effect = lower value",0.979
same,normalized growth,"locus YER016W, strain bim1, stronger effect = lower value",1.01
same,normalized growth,"locus YER110C, stronger effect = lower value",0.84 (active)
same,normalized growth,"locus YER111C, strain swi4, stronger effect = lower value",0.963
same,normalized growth,"locus YER155C, strain BEM2 (second series), stronger effect = lower value",0.982
same,normalized growth,"locus YER155C, strain BEM2, stronger effect = lower value",0.769 (active)
same,normalized growth,"locus YER167W, strain BCK2, stronger effect = lower value",0.911
same,normalized growth,"locus YFR010W, strain ubp6, stronger effect = lower value",0.937
same,normalized growth,"locus YGL078C, strain dbp3, stronger effect = lower value",0.822 (active)
same,normalized growth,"locus YGL086W, strain mad1, stronger effect = lower value",0.786 (active)
same,normalized growth,"locus YGL167C, strain pmr1, stronger effect = lower value",1.01
same,normalized growth,"locus YGL173C, strain kem1, stronger effect = lower value",0.991
same,normalized growth,"locus YGL227W, strain vid30, stronger effect = lower value",1.02
same,normalized growth,"locus YGL240W, strain doc1, stronger effect = lower value",0.935
same,normalized growth,"locus YGL248W, strain PDE1, stronger effect = lower value",0.744 (active)
same,normalized growth,"locus YGL253W, strain hxk2, stronger effect = lower value",0.972
same,normalized growth,"locus YGR135W, strain pre9, stronger effect = lower value",0.727 (active)
same,normalized growth,"locus YGR229C, strain SMI1, stronger effect = lower value",0.613 (active)
same,normalized growth,"locus YGR252W, strain gcn5, stronger effect = lower value",0.648 (active)
same,normalized growth,"locus YHR013C, strain ard1, stronger effect = lower value",0.992
same,normalized growth,"locus YHR027C, strain rpn1, stronger effect = lower value",0.998
same,normalized growth,"locus YHR030C, strain SLT2, stronger effect = lower value",0.879 (active)
same,normalized growth,"locus YHR079C, strain IRE1 (second series), stronger effect = lower value",0.739 (active)
same,normalized growth,"locus YHR094C, strain hxt1, stronger effect = lower value",0.936
same,normalized growth,"locus YHR129C, strain ARP1, stronger effect = lower value",0.795 (active)
same,normalized growth,"locus YHR142W, strain chs7, stronger effect = lower value",0.946
same,normalized growth,"locus YHR200W, strain rpn10, stronger effect = lower value",0.84 (active)
same,normalized growth,"locus YIL066C, strain RNR3, stronger effect = lower value",0.817 (active)
same,normalized growth,"locus YIL073C, strain SPO22, stronger effect = lower value",0.76
same,normalized growth,"locus YIL125W, strain kgd1, stronger effect = lower value",0.755 (active)
same,normalized growth,"locus YIR030C, strain dcg1, stronger effect = lower value",0.884 (active)
same,normalized growth,"locus YJL092W, strain hpr5, stronger effect = lower value",0.993
same,normalized growth,"locus YJL095W, strain BCK1 (second series), stronger effect = lower value",0.996
same,normalized growth,"locus YJL095W, strain BCK1, stronger effect = lower value",0.447 (active)
same,normalized growth,"locus YJL115W, strain asf1, stronger effect = lower value",1.02
same,normalized growth,"locus YJL129C, strain trk1, stronger effect = lower value",1
same,normalized growth,"locus YJL134W, strain LCB3, stronger effect = lower value",0.924 (active)
same,normalized growth,"locus YJL154C, strain vps35, stronger effect = lower value",1.02
same,normalized growth,"locus YJL164C, strain tpk1, stronger effect = lower value",0.934
same,normalized growth,"locus YJL166W, strain qcr8, stronger effect = lower value",0.966
same,normalized growth,"locus YJL168C, strain set2, stronger effect = lower value",0.973
same,normalized growth,"locus YJL187C, strain SWE1 (second series), stronger effect = lower value",0.394 (active)

# Reference: PubChem BioAssay AID1159580 (chemical genetic matrix, 2015)
